IDE exosite inh: insulin-degrading enzyme (human) exo-site inhibition; z-score at 20 µM; P14735; purified IDE, FL-6b probe fluorescence polarization; stronger effect = lower value; AID 1259349; 17,000 tested, 6.3% active;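 active = z-score of -3 or lower, meaning strong loss of probe binding signal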;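 also: His-tagged human IDE residues 42-1019 made in E. coli with 30 nM FL-6b probe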
* hit, by the source's call. The sample as a whole holds a higher share of hits than the screen did.

SMILES | IDE exosite inh
COCC#Cc1ccc([C@@H]2[C@@H](CO)N3CCCCN(C(=O)COC)C[C@H]23)cc1 | 1.02
Cc1ccccc1S(=O)(=O)N1CCCCN2[C@@H](CO)[C@@H](c3ccc(-c4cncnc4)cc3)[C@@H]2C1 | -4.33*
OC[C@@H]1[C@H](c2ccc(-c3ccccc3F)cc2)[C@H]2CN(Cc3ccncc3)CCCCN12 | 0.711
COc1cccc(-c2ccc([C@@H]3[C@@H](CO)N4C(=O)CN(C(=O)C5CCOCC5)C[C@H]34)cc2)c1 | -2.42
COc1cccc(-c2ccc3c(c2)O[C@H](CN(C)Cc2cccnc2)[C@@H](C)CN([C@H](C)CO)S3(=O)=O)c1 | 0.0376
Cc1ccc(-c2ccc([C@H]3[C@@H](CO)N4CCCCN(C(=O)Nc5cccc(F)c5)C[C@@H]34)cc2)cc1 | 0.214
CCC(=O)N1CC2(CCN(C(=O)Cc3ccccc3)CC2)c2c(n(C)c3cc(OC)ccc23)[C@H]1CO | 0.354
O=C(O)C[C@H]1C=C[C@H](NC(=O)Nc2cc(F)ccc2F)[C@H](CO)O1 | 0.0365
CN1C(=O)c2cc(NS(=O)(=O)c3ccccc3F)ccc2OC[C@H]2O[C@@H](CC(=O)NC3Cc4ccccc4C3)CC[C@H]21 | -0.325
Cc1ccccc1-c1ccc([C@@H]2[C@H](CO)N3C(=O)CN(C(=O)c4ccncc4)C[C@@H]23)cc1 | -5.29*
N#C[C@@H]1[C@@H](c2ccccc2)[C@H](CO)N1S(=O)(=O)c1ccc(F)cc1 | 2.68
O=C(C[C@@H]1C=C[C@H](NC(=O)C2CCC2)[C@@H](CO)O1)NC1CCCCC1 | -0.462
C[C@@H]1CN([C@H](C)CO)C(=O)c2cc(-c3ccncc3)cnc2O[C@H]1CN(C)C(=O)CN1CCOCC1 | -0.153
C[C@H]1CN([C@@H](C)CO)C(=O)c2ccccc2-c2ccccc2CO[C@H]1CN(C)C(=O)[C@@H](Cc1ccccc1)N(C)C | -1.27
COCC#Cc1ccc([C@H]2[C@@H](CO)N3C(=O)CN(C(=O)C4CCC4)C[C@H]23)cc1 | 4.08
C[C@H](CO)N1C[C@H](C)[C@@H](CN(C)C(=O)c2ccccc2)Oc2ncc(C#Cc3ccccc3)cc2C1=O | -2.16
COc1ccccc1C#Cc1ccc2c(c1)[C@H]1NCC[C@H]1[C@@H](CO)N2 | 0.849
C/C=C/c1ccc([C@H]2[C@H](CO)N(S(C)(=O)=O)[C@H]2CNCC2CCC2)cc1 | 0.00778
CCCC(=O)Nc1ccc2c(c1)OC[C@@H](C)N(S(=O)(=O)c1cn(C)cn1)C[C@H](C)[C@@H](OC)CN(C)C2=O | 1.21
COc1cccc(CNC(=O)C[C@H]2CC[C@@H]3[C@H](COc4ccc(NC(=O)c5cccs5)cc4C(=O)N3C)O2)c1 | -0.74
CN(C)CC(=O)N1CCCCN2[C@H](CO)[C@H](c3ccc(/C=C/c4ccccc4)cc3)[C@H]2C1 | -10.9*
OC[C@@H]1[C@@H](c2ccc(C#Cc3ccccc3F)cc2)[C@H]2CN(Cc3cncnc3)CCCCN12 | -1.6
O=S(=O)(c1cccs1)N1CCCCN2[C@H](CO)[C@H](c3ccc(/C=C/c4ccccc4)cc3)[C@@H]2C1 | -0.116
OC[C@@H]1[C@@H](c2ccc(/C=C/c3ccccc3)cc2)[C@@H]2CN(Cc3cccnc3)CCCCN12 | -0.943
CC(C)[C@H]1C(=O)N[C@H](c2ccc(F)cc2)CC=CC[C@@H](C)Oc2ccccc2C(=O)N1C (mixture of isomers) | -0.703
SMILES | IDE exosite inh
O=C(C1CC1)N1CC(=O)N2[C@@H](CO)[C@@H](c3ccc(-c4ccccc4F)cc3)[C@@H]2C1 | -8.4*
CN1C(=O)c2cc(NC(=O)Nc3ccccc3Cl)ccc2OC[C@H]2O[C@H](CC(=O)O)CC[C@@H]21 | -6.19*
N#Cc1cccc(-c2ccc3c(c2)[C@@H]2[C@@H](CCN2S(=O)(=O)c2ccc(F)cc2)[C@@H](CO)N3)c1 | -1.31
Cc1cccc(-c2ccc([C@H]3[C@H](CO)N4CCCCN(S(=O)(=O)c5cccs5)C[C@@H]34)cc2)c1 | 3.16
O=C(c1cnccn1)N1CC(=O)N2[C@H](CO)[C@@H](c3ccc(/C=C/c4ccccc4)cc3)[C@@H]2C1 | -5.47*
CCS(=O)(=O)N1CC(=O)N2[C@H](CO)[C@H](c3ccc(C4=CCCCC4)cc3)[C@@H]2C1 | 2.09
O=C(NC1CCCC1)N1CC(=O)N2[C@@H](CO)[C@@H](c3ccc(-c4cccnc4)cc3)[C@@H]2C1 | 1.29
O=C(c1ccncc1)N1CC2(C1)[C@H](c1ccccc1)[C@H](CO)N2CC1CC1 | -1.03
CC(C)(O)C#Cc1ccc([C@H]2[C@@H](CO)N3CCCCN(C(=O)c4cccc(F)c4)C[C@H]23)cc1 | -1.61
O=C(c1ccccc1)N1CC(=O)N2[C@H](CO)[C@H](c3ccc(C#CCC4CCCC4)cc3)[C@H]2C1 | 4.96
Cc1cccc(-c2ccc([C@@H]3[C@@H](CO)N4C(=O)CN(C(=O)Cc5ccccn5)C[C@H]34)cc2)c1 | -5.66*
COc1ccc(NC(=O)N2CC(=O)N3[C@H](C2)[C@@H](c2ccc(/C=C/c4ccccc4)cc2)[C@@H]3CO)cc1 | 0.8
C[C@@H]1CN([C@H](C)CO)C(=O)CCCn2nncc2CO[C@@H]1CN(C)S(=O)(=O)c1ccccc1C#N | -0.638
C[C@H](NC(=O)C[C@H]1C[C@H]2c3cc(NS(=O)(=O)c4ccc(F)cc4)ccc3O[C@H]2[C@@H](CO)O1)c1ccccc1 | 0.994
O=S(=O)(c1ccccc1F)N1CCCCN2[C@H](CO)[C@@H](c3ccc(-c4cccnc4)cc3)[C@H]2C1 | 0.998

Bioassay records: PubChem, Broad Institute
